Screening data deposited in PubChem BioAssay by several laboratories.
Only some compounds are listed: those with a hit (about 2.6% of all), similar ones and a draw of the others.
Mcl1 Noxa PPI: disrupts binding of human Mcl-1 to Noxa peptide; Q07820; TR-FRET Mcl-1/Noxa peptide binding, 2 h; inhibition, % at 21.7 µM; hit rate 1.5% among 220,000; AID 1022;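 active means compounds that cut the protein-peptide binding signal by more than 50% relative to plate controls in a single-dose test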;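 further: His-tagged Mcl-1 with rhodamine Noxa BH3 peptide and terbium anti-His antibody; 0% = Mcl-1 plus Noxa peptide wells and 100% = peptide-only wells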
Mcl1-Bid inh: Mcl-1/Bid interaction inhibition; AID 1021; Q07820; inhibition, % at 21.7 µM; TR-FRET Mcl-1/Bid-Dy647 peptide binding, 1536-well; hit rate 0.97% among 220,000;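 active means compounds that cut the binding signal by more than half at the single screening dose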;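 further: His-tagged Mcl-1 with europium anti-His antibody binding Bid BH3 peptide; 0% = Mcl-1 plus peptide wells and 100% = peptide-only wells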
MCL1 BIM primary: inhibitors of human MCL1 binding to BIM-BH3 peptide; Q07820; GST-MCL1 / FITC-Bim-BH3 fluorescence polarization; inhibition, % at 10.9 µM; hit rate 0.68% among 320,000; AID 2057;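 active means inhibition above the mean inhibition of all tested compounds plus 3 SD, set per campaign, cut at about 40% in these data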;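 further: 0% = DMSO wells and 100% = unlabeled Bim-BH3 peptide control; higher means more loss of mP so more displacement of Bim peptide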
14-3-3 Bad inh: disrupts binding of bovine 14-3-3 zeta to phospho-Bad peptide; TR-FRET 14-3-3zeta/Dy647-pBad peptide displacement, 1 h; hit rate 0.71% among 220,000; P63103; inhibition, % at 21.7 µM;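 active means inhibition above about 70%, limit read from the data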;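 further: 0% = full 14-3-3 plus peptide FRET controls and 100% = background without 14-3-3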
Bim-Mcl-1: disrupts Bim peptide binding to human Mcl-1 | Q07820 | Bead-based flow cytometry, Bim peptide-Mcl-1 binding | inhibition, % at 10 µM | hit rate 0.1% among 190,000; in the data active means inhibition above about 40%;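 further: 0% = no compound tracer wells and 100% = peptide blocker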
eIF4E-4G inh: eIF4E/eIF4G interaction inhibition in translation initiation | P63073+Q04637 | TR-FRET eIF4E-eIF4GI(517-606) binding, 2 h | inhibition, % at 21.7 µM | hit rate 0.37% among 220,000 | AID 782;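 active means inhibition above about 30%, limit read from the data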;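 further: 0% = full FRET control wells and 100% = background wells lacking eIF4GI fragment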
Numbers without * were called inactive; nt = no result shown; [ ] = another dose, or the depositor's remark.

SMILES | Mcl1 Noxa PPI | Mcl1-Bid inh | MCL1 BIM primary | 14-3-3 Bad inh | Bim-Mcl-1 | eIF4E-4G inh
O=C(O)CSCC(=O)Nc1ccc(-c2nc3ccccc3s2)cc1 | 56* | -10 | 1 | 9 | nt | 0
O=C(Cc1cccs1)Nc1ccc(S(=O)(=O)N2CCCC2)cc1 | 63* | -19 | 21 | 33 | 0 | 33*
CCSc1nc2ccccc2n1CC(N)=O | 12 | -11 | 3 | -10 | -7 | -1
CC(/C=C1\SC(=S)N(NC(=O)c2ccc(C)cc2)C1=O)=C\c1ccccc1 | 7 | -9 | -4 | 4 | 0 | 3
COc1ccc(Cn2nnnc2C(c2ccc(N(C)C)cc2)N2CCC(C(N)=O)CC2)cc1 (configuration not stated) | 54* | -42 | 14 | -20 | 0 | 5
C=CCc1c(C)nc(-c2ccccc2)nc1N/N=C(\C)c1ccc(N)cc1 | 11 | -20 | 9 | 74*[fluorescence artefact?] | -1 | 0
COc1ccc(C(OC(=O)c2c(C)noc2C)C(=O)NC2CCCC2)cc1 (configuration not stated) | -8 | -31 | -11 | 82* | 1 | 8
COc1ccc(S(=O)(=O)N2CCCOC2CNC(=O)C(=O)NCc2ccccn2)cc1 (configuration not stated) | nt | nt | 2 | nt | nt | nt
CCOC(=O)c1c(NC(=O)C(=O)N/N=C/c2ccc(O)c(OC)c2)sc2c1CCCCC2 | 17 | -21 | 5 | -14 | 0 | 3
COC(=O)c1ccccc1NC(=O)c1cnn2cccnc12 | -2 | -21 | 3 | -6 | -1 | 2
O=C(Cc1ccc(-c2ccccc2)cc1)NC1CCCC1 | 8 | -10 | 3 | -12 | 45* | 4
O=Cc1[nH]c2ccccc2c1N(C(=O)CCl)c1ccc([N+](=O)[O-])cc1 | 92* | -60 | 2 | 0 | nt | 11
Cc1ccc(N(CC(=O)O)S(C)(=O)=O)cc1Cl | -2 | 8 | 5 | 34 | 0 | -22
O=C1/C(=C/c2ccccc2F)SC(=S)N1CC(=O)N1CCCCC1c1cccnc1 (configuration not stated) | nt | nt | 8 | nt | nt | nt
COc1ccccc1C(=O)N/C(=C\c1cn(S(=O)(=O)N(C)C)c2ccccc12)C(=O)N1CCOCC1 | nt | nt | 6 | nt | nt | nt
CNC(=O)N(O)C1N(/N=C/c2c(F)cccc2Cl)C(=S)SC1(C)C (configuration not stated) | nt | nt | 5 | nt | nt | nt
Cc1nc2ccccn2c1-c1ccnc(=S)[nH]1 | 57* | -30 | 6 | -4 | nt | -1
CC1(C)CC(=O)c2sc(NS(C)(=O)=O)nc2C1 | 23 | 16 | 2 | 71* | -2 | 2
COc1cccc(/C=C2\SC(=S)N(CCCC(=O)NC3=NCCS3)C2=O)c1 | nt | nt | 4 | nt | nt | nt
CC(/C=N\Nc1nnc2c(n1)[nH]c1c(C)cccc12)=C\c1ccco1 | 87* | 78* | 9 | 48 | 0 | -24
CNCCOc1ccccc1-c1ccccc1 | 13 | 33 | 2 | 36 | -6 | -12
CCCCCOc1ccc(/C=c2\sc3nc(=O)c(-c4ccccc4)nn3c2=O)cc1OC | 21 | -16 | -14 | -10 | -9 | 0
CC(C)Oc1ccc(C(=O)N2CCCc3ccccc32)cc1 | -3 | -51 | 3 | -2 | -3 | -4
Cc1cc(/C=N/n2c(COc3ccccc3C)nc3ccccc3c2=O)c(O)c([N+](=O)[O-])c1 | 81* | -2 | 8 | -5 | -1 | -1
COc1ccccc1N1CCN(CC(=O)c2c(C)[nH]c3ccccc23)CC1 | -8 | 76* | -5 | -11 | -2 | 3
SMILES | Mcl1 Noxa PPI | Mcl1-Bid inh | MCL1 BIM primary | 14-3-3 Bad inh | Bim-Mcl-1 | eIF4E-4G inh
Cc1cc2[nH]c(=O)cc(-c3ccccc3)n2n1 | nt | nt | 5 | nt | nt | nt
CCOC(=O)c1nnn(-c2nonc2N)c1CS(=O)(=O)c1ccccc1 | 11 | 55* | -6 | -5 | -1 | 2
N#Cc1cc(NC(=O)c2ccc(F)cc2)c(=O)n2c1[nH]c1ccccc12 | 61* | -33 | -7 | -5 | 2 | 5
CC(=O)Cc1nsc(NC(=O)c2ccc(-c3cc(C(F)(F)F)ccc3Cl)o2)n1 | 6 | 68* | 5 | 43 | -3 | -7
O=C(Nc1cc(SCCO)cc([N+](=O)[O-])c1)c1ccc(Br)o1 | 12 | -7 | 7 | 8 | -2 | 2
CCCN(C(=O)CCl)C1=CCCCC1 | 9 | -46 | -3 | -6 | 1 | 0
COc1ccccc1NC(=O)COC(=O)c1ccc(S(=O)(=O)NCc2ccco2)cc1 | -1 | -29 | 12 | -3 | -1 | 2
CCN1C(=O)/C(=C2\SC(=S)N(NC(=O)c3ccccc3O)C2=O)c2ccccc21 | 65* | -69 | 31 | -2 | nt | 1
COc1ccc2c(c1)c1ccc3c(c1n2C)C(=O)C=CC3=O | 102* | 33 | nt | -3 | nt | 3
S=c1[nH]cc(-c2ccccc2)[nH]1 | -3 | -72 | -7 | 1 | nt | -5
O=C(O)CSc1nnc(COc2cccc3cccnc23)n1-c1cccc(C(F)(F)F)c1 | -6 | -21 | 3 | -5 | -1 | 68*
C/C(=N\Nc1ccc(C(=O)O)cc1)c1ccc(S(=O)(=O)NCc2ccco2)cc1 | 26 | -43 | 2 | -5 | nt | 0
O=C1OC(Nc2ncccn2)c2ccccc21 (configuration not stated) | 11 | 17 | -6 | -2 | -5 | -2
COc1cc(CN(C)CCc2ccccn2)cc(OC)c1OC | 17 | 26 | -4 | 73* | 1 | 8
O=C(Nc1nc(-c2cc3ccccc3oc2=O)cs1)c1ccc(Br)o1 | 2 | -25 | -6 | 79*[fluorescence artefact?] | -3 | 7
CN1CCOC(=O)/C1=N/Nc1cc(Cl)ccc1Cl | 10 | -21 | -6 | -6 | 0 | -1
CCOC(=O)C1CCCN(S(=O)(=O)c2cc3c4c(c2)CCC(=O)N4CCC3)C1 (configuration not stated) | nt | nt | 2 | nt | nt | nt
CSc1nc(Cl)c(C#N)c(-c2ccc(C)cc2)n1 | 3 | 20 | 4 | 77* | -2 | -7
Cc1c(Cc2ccccc2)sc(NC(=O)/C=C/c2cccc3ccccc23)c1C(N)=O | 59* | -45 | -5 | 9 | -5 | -2
